FMDV antiviral: antivirals against foot and mouth disease virus | AID 1745856 | Potency, µM (top dose mostly 57.5 µM), for the others: top-dose activity change, negative = inhibition, hits mostly inhibitors | 120,000 tested, 0.23% active | FMDV antiviral cell assay, firefly luciferase signal; note: nearly all actives have a fitted effect of over 60% in size
FMDV RLuc: FMDV antiviral activity by Renilla signal; FMDV replicon cells, Renilla luciferase signal; Potency, µM (highest dose often 57.5 µM), for the others: at the highest dose activity change, negative = inhibition, actives largely listed as inhibitors; 120,000 tested, 0.32% active; note: nearly all actives have a fitted effect of over 55% in size
Numbers without * were called inactive; ? = inconclusive; [ ] = remark or other dose. Most compounds without a hit are left out; they make up all but 0.4% or so of the library. Calls come from the whole dose curve. % is set by controls: 0 for no effect and ±100 for the full control effect; potency is the fitted concentration of half-maximal effect.

SMILES	FMDV antiviral	FMDV RLuc
Brc1ccc(CSc2ccc(-c3ccccn3)nn2)cc1	0%	-9%
CC(=O)N1N=C(c2c(-c3ccccc3)c3cc(Cl)ccc3n(C)c2=O)CC1c1ccco1 (stereo not drawn)	-27%	-21%
COc1cc(CN(C(=O)COc2ccc(C)cc2)c2ccccn2)cc(OC)c1OC	40%	34%
Cn1c(=O)c2c(nc(N(CCO)CCO)n2Cc2ccccc2)n(C)c1=O	2%	1%
Cc1ccc(CN2C3=NCCCN3c3ccccc32)cc1	7%	-8%
CCOc1ccc(C(=O)c2ccc(Cl)cc2)cc1	42%	20%
CCC(C)NC(=O)c1ccc(N(C)C2CCCCC2)cc1 (stereo not drawn)	205%	-3%[1.06 µM]
Cc1cccc(OCc2nc3c4c(ncn3n2)OC2=C(C(=O)CCC2)C4c2ccco2)c1C (stereo not drawn)	20µM*	?
COc1ccc(NC(=O)c2ccc3c(c2)NC(=O)CS3)cn1	68%	0%
COC(=O)C1CN(Cc2ccc(OC)cc2)CCS(=O)(=O)N1Cc1ccc(C(F)(F)F)cc1 (stereo not drawn)	32µM*	?
COc1ccc(C(=O)C(Cl)C(=O)c2ccc(OC)cc2)cc1	145%	77%
CCCc1cc(=O)oc2cc(OC(C)C(=O)NCc3cccnc3)ccc12 (stereo not drawn)	-1%	-2%
Cc1ccc(Nc2nc(C(N)=O)c(NC(=O)CC34CC5CC(CC(C5)C3)C4)s2)cc1	0%	-19%
CCCOc1cccc(C(=O)Nc2ccc(-c3cc4ccccc4oc3=O)c(C)c2)c1	3%	-14%
COc1cc(C)ccc1Oc1ccc(NC(=O)c2ccc3c(c2)NC(=O)CS3)cn1	?	25µM*
Cc1nc2cc(-c3cccc(F)c3)nn2c(C)c1CCC(=O)N1CCN(c2ccc(F)cc2)CC1	?	-5%
N#Cc1ccccc1COC(=O)COc1ccc2c(c1)CCC2	-3%	0%
Cc1noc(C(C)Nc2ccc(N3CCCC3=O)c(Cl)c2)n1 (stereo not drawn)	12%	-8%
COc1cc(CNC(=O)c2ccc3nc(Cc4ccccc4)oc3c2)cc(OC)c1OC	14µM*	?
CCOc1cc(C(=O)Oc2ccc(C#N)cc2OC)cc(OCC)c1OCC	4%	0%
O=c1oc2cc(OCc3nn[nH]n3)ccc2cc1-c1ccc(Cl)cc1	83%	-1%
COc1ccc(Cl)cc1-n1c(/C=C/c2cccc3ccccc23)nc2ccccc2c1=O	-23%	24%
COc1ccccc1/C=C/C=C1\Oc2cc(OC(=O)C(C)(C)C)ccc2C1=O	40%	22%
COC(=O)/C(=C\c1ccc(OC(F)(F)F)cc1)NC(=O)c1ccccc1	10%	-4%
C/C(=N\Nc1ccc(Br)cc1)c1ccc([N+](=O)[O-])cc1	101%	-6%
SMILES	FMDV antiviral	FMDV RLuc
CCOC(=O)c1ccc(N2CCN(CC)CC2)c(NC(=O)COc2ccc(CC)cc2)c1	-4%	9%
COc1nc(C(=O)NC2(c3ccccc3)CCC2)cc2ccccc12	?	4.5µM*
CCN1/C(=C/C=C/c2sc3ccccc3[n+]2CC)Sc2ccccc21	3.2µM*	?
O=C(Nc1cccc(F)c1)c1cccnc1NCc1ccccc1	29%	27%
Cc1ccc(N/N=C/c2cccc(C(F)(F)F)c2)cc1Cl	3%	9%
CCC1CCC(N(C(=O)Cc2nc(-c3cccs3)oc2C)C2CC2)CC1 (stereo not drawn)	35µM*	-20%
CC1(C)CC(=O)C2=C(C1)Nc1[nH]n(-c3ccccc3)c(=O)c1C2c1ccc(F)cc1 (stereo not drawn)	43%	156%
Cn1c(=O)[nH]c(=O)c2c1nc(SCCN1CCCCC1)n2CCc1ccccc1	-15%	-17%
COc1cc(OC)cc(-c2cc3nc(C)c(CCC(=O)Nc4ccccc4OC)c(C)n3n2)c1	3.2µM*	-12%
COc1ccc2c(c1)c(C(C)=O)c(C)n2CCc1ccccc1	?	11µM*
CCOc1ccc(/C=C(\C)[N+](=O)[O-])cc1	?	-27%
Cc1ccc2cc(C(=O)NCc3ccc(N4CCC(C)CC4)nc3)c(C)nc2c1	?	1µM*
COc1ccc(Nc2cc(C)nc(NCc3ccccc3)n2)cc1	0%	-24%
COc1ccc2cc(COC(=O)C3COc4ccccc4O3)ccc2c1 (stereo not drawn)	0%	12%
C[N+]1(CCCCCCCCCCCCCO)CCCC1	?	20µM*
COP(=O)(OC)c1nc(Cc2ccc(Cl)cc2)oc1NCc1ccc2c(c1)OCO2	-11%	-7%
CC(C)(C)c1ccc(NC(=O)c2ccc(CN3CCCC3=O)cc2)cc1	?	22µM*
COc1ccccc1OC(C)C(=O)Nc1ccc(OC)c2ncccc12 (stereo not drawn)	14%	18%
O=C(CSc1nc2c(c(=O)[nH]1)CCC2)Nc1oncc1-c1ccccc1	4%	-4%
Cc1ccc(NC(=O)C2=C(c3ccccc3)NC(=S)NC2c2ccc(C)cc2)cc1 (stereo not drawn)	0%	0%
COc1cc(C(=O)N2CCC(c3nc4ccccc4s3)CC2)cc(OC)c1OC	?	-28%
COc1ccc(CNC(=O)c2nc(S(=O)(=O)Cc3ccccc3)ncc2Cl)cc1	22µM*	2%
C=C(COC(C)=O)C1Cc2c(ccc3c2OC2COc4cc(OC)c(OC)cc4C2C3=O)O1 (stereo not drawn)	?	0.2µM*
COc1ccc(S(=O)(=O)N2CCc3ccccc32)cc1C(=O)N1CCN(C(=O)c2ccco2)CC1	1%	41%
